Data on 8 compounds can be found in PubChem BioAssay (NCATS).

The structures appear in SMILES notation. Inconclusive results are not listed. The source made the active and inactive calls. Unless noted, calls follow the shape of the dose curve; as a rule, active = well fitted curve in either direction with a large enough effect (not every such curve was filed as active); inconclusive = small, poorly fitted or top-dose-only effect, or another doubt; inactive = flat fitted curve, though single readings scatter.

The target of assay [1] is Lysosomal acid glucosylceramidase (Homo sapiens) (UniProt P04062). Briefly: Glucocerebrosidase-p2 (AID 348; in the data active = potency below about 10 µM; also: potency is read from the fitted curve at half-maximal effect). The settings on record: purified GBA, blue fluorogenic substrate, 40 min. The method, boiled down: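 Normal human glucocerebrosidase (0.2 nM) with blue fluorogenic substrate (80 uM final) in citrate/phosphate pH 5.9 with 10mM sodium taurocholate, 0.01% tween-20; 40 min RT, NaOH/glycine stop; fluorescence Ex 365/Em 440; AC50 from a titration from 0.6 nM upwards.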

The nature of assay [2]: AP1 Signaling Pathway (AID 357). Also: % is scaled to controls: 0 for no effect and ±100 for the full control effect. To be noted: ME-180 AP-1-bla reporter, EGF-induced, beta-lactamase ratio, 5 h; at 7.69 µM (top of the series) unless noted. The method, boiled down: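 Read-out was the 460nm/530nm emission ratio (excitation 405nm) after CCF4 loading for 2.5 hours at room temperature. Cells carried an AP-1-driven beta-lactamase reporter, were stimulated with EC50 EGF plus compound for 5 hours, and AC50 values came from titrations.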

The nature of assay [3]: Stat Signaling Pathway (AID 446).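 Also: ME-180 cervical cancer cells given 40 pM IL-6 alongside compound; SIE-controlled beta-lactamase reporter measured as 460/530 nm FRET emission ratio; % is scaled to controls: 0 for no effect and ±100 for the full control effect.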 The settings on record: ME-180 SIE beta-lactamase reporter, IL-6 stimulated, 5 h; at 7.69 µM (top of the series) unless noted. The method, boiled down:
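Compound effects on IL-6-induced STAT reporter activity were measured in ME-180 cells. After overnight culture, cells were co-treated with 40 pM IL-6 for 5 hrs before beta-lactamase substrate loading at room temperature.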

Assay [4] has as its target Glucocorticoid receptor (Homo sapiens) (UniProt P04150). Briefly: GR-EFC Redistribution (AID 451; calls by dose curve; also: potency is read from the fitted curve at half-maximal effect). To be noted: CHO-K1 GR-EFC translocation, beta-gal luminescence, 2 h. The method, boiled down: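 CHO-K1 cells expressing nuclear EA and GR-ED fragments of b-gal; compounds titrated up to 46 uM final, 2 h at 37 C. GR nuclear translocation read as complemented b-gal luminescence after 1 h RT detection.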

Assay [5] addresses Mitogen-activated protein kinase 10 (Mus musculus) (UniProt Q61831). Briefly: JNK3 AlphaScreen Assay (AID 530).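 Also: kinase came from lysate of stimulated human HepG2 cells; signal reports phosphorylation of biotinylated GST-cJun 1-79 at Ser73 with 10 µM ATP; % is scaled to controls: 0 for no effect and ±100 for the full control effect.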 To be noted: JNK3 lysate, c-Jun phosphorylation; series mostly up to 57.1 µM. In short, it runs like this:
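Activity was read by AlphaScreen after JNK3-containing HepG2 lysate (cytokine pre-activated) phosphorylated biotinylated GST-cJun with 10 uM ATP at room temperature. Phospho-Ser73 cJun antibody with Protein-A acceptor beads provided detection.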
(Bead proximity is the source of the signal in Alpha formats.)

Assay [6] concerns the target 3',5'-cyclic-AMP phosphodiesterase 4B (Homo sapiens) (UniProt Q07343). Briefly: qHTS Assay for Inhibitors of PDE-IV (AID 607; active = well fitted activation curve with a large enough effect in the main read-out, with a control signal flat, not every such curve was filed as active; also: % of control where 0% means no effect). The settings on record: HEK293 ACTOne CNG channel cells, membrane potential fluorescence; series mostly up to 22.9 µM. In short, it runs like this: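 ACTOne HEK293 cells carry a modified cAMP-gated CNG channel and express endogenous PDE4; plated 1000 cells/well, compounds up to 22.9 uM final. Membrane-potential dye fluorescence (ex 535/em 590) was read; parental cells received 10 uM forskolin + 100 uM RO 20-1724.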

Assay [7] can be described thus: qHTS Assay for Lipid Storage Modulators (AID 1519; calls by dose curve). The settings on record: Drosophila S3 cells, BODIPY lipid droplet/cell ratio, laser cytometry, cells loaded with oleic acid; for activity change, negative = inhibition: at 57.5 µM (top of the series). In short, it runs like this: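 Cells seeded at 5,000 per well were treated with compounds over a concentration series and loaded with oleic acid (400 uM, as added). Lipid droplet fluorescence (488 nm excitation, 500-530 nm channel) was read by laser-scanning cytometry and normalized to 20 uM Triacsin C.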

Assay [8] is described as follows: Primary qHTS for small molecule stabilizers of the endoplasmic reticulum resident proteome: Secreted ER Calcium Modulated Protein (SERCaMP) assay (AID 1508630; active = well fitted inhibition curve with a large enough effect; also: % is scaled to controls: 0 for no effect and ±100 for the full control effect). The settings on record: SH-SY5Y GLuc-SERCaMP (Gaussia luciferase released on ER calcium loss) secretion, thapsigargin, luminescence; series mostly up to 38.4 µM. In short, it runs like this:
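The SH-SY5Y reporter protocol was run at 3 concentrations up to 38.3 uM (primary) or 11 concentrations (follow-up): 16 h compound, 100 nM thapsigargin for 4 h, then extracellular luciferase luminescence.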
On the technique in general: Quantitative high-throughput screening tests each substance at several concentrations.

Assay [9] has as its target Cytochrome P450 2C19 (Homo sapiens) (UniProt P33261). Briefly: qHTS Assay for Inhibitors and Substrates of Cytochrome P450 2C19 (AID 899; active = well fitted inhibition curve with a large enough effect; also: potency is read from the fitted curve at half-maximal effect; nearly all actives have a fitted effect of over 60% in size). To be noted: recombinant CYP2C19, luciferin-H EGE luminescence; series mostly up to 57.1 µM. The method, boiled down: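 Luminescent read-out of luciferin formed from Luciferin-H EGE (10uM, equal to KM). Enzyme 5nM in 50mM KPO4; compound added, 10 min at 37C, then NADPH regenerating system for 60 min at 37C. Full inhibition defined by 57uM ketoconazole.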

Assay [10] in a line: qHTS Assay for Identification of Small Molecule Agonists for Hypoxia Response Element Signaling Pathway (AID 914; active = well fitted activation curve with a large enough effect in the signal ratio, with a control signal flat, not every such curve was filed as active; the % refers to the signal ratio; also: potency is read from the fitted curve at half-maximal effect). To be noted: ME-180 (cervical carcinoma) HRE-bla reporter, beta-lactamase ratio, CoCl2, 17 h; activation: stronger effect = higher value. The method, boiled down:
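Cells were plated overnight, pin-dosed with compound in a titration series, co-stimulated with EC50 CoCl2 and incubated 17 hours at 37 degrees Celsius. CCF4 substrate was then loaded, and AC50 values came from the 460nm/530nm ratio.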

[11] abbreviates: measured here: cell count channel max response.
Setting [12] is: measured here: lipid channel max response.

Chain of Glucocorticoid receptor (Homo sapiens) (P04150 whole entry, looked up, the tested form may be a part): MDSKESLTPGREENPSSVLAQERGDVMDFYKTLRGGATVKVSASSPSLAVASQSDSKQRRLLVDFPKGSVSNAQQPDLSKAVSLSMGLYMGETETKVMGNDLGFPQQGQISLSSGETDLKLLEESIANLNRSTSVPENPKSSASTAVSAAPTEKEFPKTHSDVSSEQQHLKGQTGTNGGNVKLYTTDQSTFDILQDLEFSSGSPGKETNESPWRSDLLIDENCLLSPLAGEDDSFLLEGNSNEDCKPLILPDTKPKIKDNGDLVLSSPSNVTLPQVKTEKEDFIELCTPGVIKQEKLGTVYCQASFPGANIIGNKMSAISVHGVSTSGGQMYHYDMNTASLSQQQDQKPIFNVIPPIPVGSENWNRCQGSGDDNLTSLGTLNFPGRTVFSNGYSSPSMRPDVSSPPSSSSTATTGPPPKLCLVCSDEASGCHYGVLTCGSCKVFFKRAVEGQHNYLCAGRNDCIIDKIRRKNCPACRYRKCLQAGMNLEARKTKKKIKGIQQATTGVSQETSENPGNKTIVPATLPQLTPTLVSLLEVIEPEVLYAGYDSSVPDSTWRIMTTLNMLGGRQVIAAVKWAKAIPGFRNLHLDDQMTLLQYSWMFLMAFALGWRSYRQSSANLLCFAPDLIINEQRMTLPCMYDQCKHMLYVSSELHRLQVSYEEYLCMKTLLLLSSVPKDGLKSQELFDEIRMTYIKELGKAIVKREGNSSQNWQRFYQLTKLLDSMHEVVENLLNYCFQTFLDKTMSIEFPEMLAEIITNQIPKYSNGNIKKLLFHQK
Chain of Lysosomal acid glucosylceramidase (Homo sapiens) (P04062 whole entry, looked up): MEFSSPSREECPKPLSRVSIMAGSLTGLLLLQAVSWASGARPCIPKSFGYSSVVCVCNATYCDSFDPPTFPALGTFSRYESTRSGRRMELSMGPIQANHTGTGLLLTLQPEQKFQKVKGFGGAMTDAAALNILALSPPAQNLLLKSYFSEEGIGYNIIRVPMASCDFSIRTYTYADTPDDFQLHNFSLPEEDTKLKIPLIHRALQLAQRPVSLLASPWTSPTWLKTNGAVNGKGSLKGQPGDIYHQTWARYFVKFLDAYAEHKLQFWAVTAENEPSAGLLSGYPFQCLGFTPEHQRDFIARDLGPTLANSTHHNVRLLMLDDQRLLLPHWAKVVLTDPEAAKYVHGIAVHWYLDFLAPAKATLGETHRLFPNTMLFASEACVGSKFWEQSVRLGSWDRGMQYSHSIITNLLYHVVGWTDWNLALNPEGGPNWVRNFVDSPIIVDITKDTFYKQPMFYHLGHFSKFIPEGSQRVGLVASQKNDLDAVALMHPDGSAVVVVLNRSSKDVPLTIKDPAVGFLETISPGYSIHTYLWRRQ
Chain of 3',5'-cyclic-AMP phosphodiesterase 4B (Homo sapiens) (Q07343 whole entry, looked up): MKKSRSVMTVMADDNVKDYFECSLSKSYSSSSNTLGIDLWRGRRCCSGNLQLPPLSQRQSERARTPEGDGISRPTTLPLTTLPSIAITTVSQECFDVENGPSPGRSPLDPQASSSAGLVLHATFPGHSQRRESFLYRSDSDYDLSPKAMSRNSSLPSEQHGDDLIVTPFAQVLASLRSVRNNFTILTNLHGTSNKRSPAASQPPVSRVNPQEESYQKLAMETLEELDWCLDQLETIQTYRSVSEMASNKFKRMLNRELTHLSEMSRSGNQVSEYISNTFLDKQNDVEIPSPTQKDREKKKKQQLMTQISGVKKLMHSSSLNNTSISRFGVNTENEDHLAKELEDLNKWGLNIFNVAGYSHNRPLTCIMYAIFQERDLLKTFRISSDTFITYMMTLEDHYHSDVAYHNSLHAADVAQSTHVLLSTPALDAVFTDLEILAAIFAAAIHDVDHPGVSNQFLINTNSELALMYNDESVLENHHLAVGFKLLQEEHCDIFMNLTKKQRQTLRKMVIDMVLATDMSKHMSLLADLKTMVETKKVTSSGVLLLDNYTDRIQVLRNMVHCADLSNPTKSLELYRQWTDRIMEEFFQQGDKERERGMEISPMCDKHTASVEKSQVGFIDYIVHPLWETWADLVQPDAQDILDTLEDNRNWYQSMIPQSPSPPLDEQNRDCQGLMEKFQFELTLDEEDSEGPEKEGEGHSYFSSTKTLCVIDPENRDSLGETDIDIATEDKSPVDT
Chain of Cytochrome P450 2C19 (Homo sapiens) (P33261 whole entry, looked up): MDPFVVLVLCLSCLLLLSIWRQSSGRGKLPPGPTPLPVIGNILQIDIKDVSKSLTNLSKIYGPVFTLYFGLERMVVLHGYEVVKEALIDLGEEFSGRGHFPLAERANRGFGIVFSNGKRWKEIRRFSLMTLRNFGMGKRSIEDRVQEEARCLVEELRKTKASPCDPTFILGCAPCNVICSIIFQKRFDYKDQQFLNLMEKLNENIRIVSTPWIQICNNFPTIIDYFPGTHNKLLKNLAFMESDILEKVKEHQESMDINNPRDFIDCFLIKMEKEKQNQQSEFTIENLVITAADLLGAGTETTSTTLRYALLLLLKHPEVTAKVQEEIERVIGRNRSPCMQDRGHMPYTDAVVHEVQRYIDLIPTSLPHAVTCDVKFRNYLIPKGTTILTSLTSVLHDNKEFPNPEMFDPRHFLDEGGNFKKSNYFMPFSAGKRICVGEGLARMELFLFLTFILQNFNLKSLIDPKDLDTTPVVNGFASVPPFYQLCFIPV

Take `COc1ccc(C(=O)N2CCC3(CCN(CC(C)C)CC3)CC2)cc1`: the Potency is > 11.4 µM (inactive) in [1] and > 46 µM (inactive) in assay [4]. In addition, the figures for the activity change, negative = inhibition in assay [2] and in [7] were -18% (inactive) and -2.62% (inactive), respectively. In addition, the activity, negative = inhibition in assay [3] is -2.75% (inactive). The Potency result in assay [5] and in [6] was “inactive” each time. The results for the max response in assay [7] (setting [11]) and in assay [7] (setting [12]) were -10.1% and -11.3%, respectively. Besides, in assay [8], the result was inactive.

In the case of `COCC(=O)N1CCC2(CC1)CCN(c1ccncc1)CC2`, the Potency in assay [1] is > 11.4 µM (inactive); in assay [4], > 46 µM (inactive). Moreover, the activity change, negative = inhibition in assay [2] is 7.44% (inactive); in assay [7] it was -1.56% (inactive). The activity, negative = inhibition in assay [3] is 16.3% (inactive). In addition, the Potency entry in assay [5] and in assay [6] was “inactive” in each case. Moreover, the results for the max response in assay [7] (setting [11]) and in [7] (setting [12]) were -6.96% and -10.2%, respectively. Besides, the outcome in [8] was inactive.

For `COC(=O)N1CCC2(CCCN(c3ccccn3)C2)CC1`, the Potency was > 11.4 µM (inactive) in assay [1], > 46 µM (inactive) in assay [4] and 3.16 µM (active) in [9]. Moreover, the activity change, negative = inhibition in [2] is -5.95% (inactive); in assay [7] it was 1.3% (inactive). Moreover, the activity, negative = inhibition in assay [3] is -6.11% (inactive). Further, the Potency result in [5] and in assay [6] was “inactive” each time. Moreover, the values for the max response in [7] (setting [11]) and in assay [7] (setting [12]) were 13.5% and 15.8%, respectively. Also, in [8], the result was inactive.

For `N#Cc1ccc(CN2CC3(CCN(C(=O)c4cnccn4)CC3)C2)cc1`, the results for the Potency in assay [1], in assay [4] and in assay [10] were > 11.4 µM (inactive), > 46 µM (inactive) and 3.16 µM (active), respectively. Further, the activity change, negative = inhibition in assay [2] is -10.3% (inactive); in assay [7] it was 3.16% (inactive). Besides, in assay [3], the activity, negative = inhibition was 11.6% (inactive). The Potency entry in assay [5] and in assay [6] was “inactive” in each case. Also, the max response in assay [7] (setting [11]) was found to be 15%; in assay [7] (setting [12]), 20.2%. Also, in assay [8], the result was inactive.

Regarding `O=C(c1ccncc1)N1CCC2(CC1)CN(c1ccncc1)C2`, the Potency in assay [1] was > 11.4 µM (inactive); in [4], > 46 µM (inactive). The activity change, negative = inhibition was 6.26% (inactive) in [2] and 1.59% (inactive) in assay [7]. For the same compound, the activity, negative = inhibition in [3] was 1.34% (inactive). Also, the Potency result in [5] and in assay [6] was “inactive” in each case. Besides, the max response in [7] (setting [11]) is -20.1%; in [7] (setting [12]), -17.6%. In addition, the result in assay [8] was inactive.

Take `CS(=O)(=O)N1CCC2(CCCN(Cc3ccc(C#N)cc3)C2)CC1`: the Potency was > 11.4 µM (inactive) in assay [1] and > 46 µM (inactive) in assay [4]. The values for the activity change, negative = inhibition in [2] and in assay [7] were -16.1% (inactive) and 1.06% (inactive), respectively. In addition, the activity, negative = inhibition in assay [3] was -15% (inactive). Also, the Potency result in [5] and in assay [6] was “inactive” each time. Further, the values for the max response in assay [7] (setting [11]) and in [7] (setting [12]) were -8.06% and -6.26%, respectively. Besides, the result in [8] was inactive.

For the compound `N#Cc1ccc(CN2CCC3(CC2)CCN(C(=O)c2ccco2)CC3)cc1`, the Potency in assay [1] was > 11.4 µM (inactive); in assay [4] it was > 46 µM (inactive). Further, the activity change, negative = inhibition was -11.2% (inactive) in assay [2] and 1.05% (inactive) in [7]. The activity, negative = inhibition in [3] was -4.42% (inactive). The Potency result in assay [5] and in [6] was “inactive” each time. Besides, the max response in assay [7] (setting [11]) came out at 20.4%; in assay [7] (setting [12]) it was 24%. For the same compound, in assay [8], the result was inactive.

For the compound `CC(=O)N1CCC2(CCCN(c3ccncc3)C2)CC1`, the values for the Potency in assay [1] and in [4] were > 11.4 µM (inactive) and > 46 µM (inactive), respectively. Moreover, the results for the activity change, negative = inhibition in [2] and in assay [7] were -16.6% (inactive) and 4.08% (inactive), respectively. For the same compound, the activity, negative = inhibition in assay [3] is -5.29% (inactive). The Potency entry in assay [5] and in assay [6] was “inactive” in each case. The results for the max response in assay [7] (setting [11]) and in assay [7] (setting [12]) were 1.51% and 7.47%, respectively. Also, in assay [8], the result was inactive.
